PubChem BioAssay AID1159580 (chemical genetic matrix, 2015)
Where “and” joins values, the source holds several entries; their conditions need not be identical. Equal entries are not always repeated. The whole screen tested about 5,500 compounds, of which about 2,000 (36%) were called active. Inconclusive results (about 18%) are left out. Rule as the data show it: active = normalized growth mostly below about 0.91 (no sharp cut-off); inconclusive = no clear call, values can overlap the other calls; inactive = mostly above about 0.92. The list shows a part of the results.

Assay: chemical genetic growth profiling, strain panel (AID 1159580);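 also: tested at 20 µM; growth read once vehicle control cultures reached saturation at 30 °C; 1 = growth at the plate median or of vehicle wells; lower values mean less growth of the strain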
Conditions: S. cerevisiae deletion strains, growth OD

Measured: normalized growth

OC(c1cc(C(F)(F)F)nc2c(C(F)(F)F)cccc12)C1CCCCN1 (stereo not drawn)
inactive: locus YAL021C, strain ccr4, hits give low values 0.995 | locus YAL026C, strain drs2, hits give low values 0.972 | locus YAL030W, strain snc1, hits give low values 1.02 | locus YBL061C, strain skt5, hits give low values 1.01 | locus YBR009C, strain hhf1, hits give low values 1.01 | locus YBR021W, strain FUR4, hits give low values 0.965 | locus YBR023C, strain chs3, hits give low values 1 | locus YBR171W, strain sec66, hits give low values 1.02 | locus YBR229C, strain ROT2, hits give low values 0.988 | locus YBR231C, strain swc5, hits give low values 1.01 | locus YBR279W, strain paf1, hits give low values 1.02 | locus YCL011C, strain gbp2, hits give low values 1.01 | locus YCL016C, strain dcc1, hits give low values 1 | locus YCL029C, strain bik1, hits give low values 0.999 | locus YCL069W, strain vba3, hits give low values 0.999 | locus YCR088W, strain abp1, hits give low values 1.01 | locus YDL005C, strain med2, hits give low values 1.01 | locus YDL035C, strain GPR1, hits give low values 0.968 | locus YDL040C, strain nat1, hits give low values 1.02 | locus YDL074C, strain BRE1, hits give low values 0.945 | locus YDL101C, strain DUN1, hits give low values 0.993 | locus YDL134C, strain PPH21, hits give low values 0.966 | locus YDL185W, strain tfp1, hits give low values 0.979 | locus YDL192W, strain arf1, hits give low values 0.997 | locus YDR001C, strain nth1, hits give low values 1.01 | locus YDR069C, strain doa4, hits give low values 1.01 | locus YDR101C, strain arx1, hits give low values 0.993 | locus YDR137W, strain rgp1, hits give low values 1.12 | locus YDR150W, strain NUM1, hits give low values 0.995 | locus YDR159W, strain sac3, hits give low values 0.999 | locus YDR162C, strain NBP2, hits give low values 0.969 | locus YDR195W, strain ref2 1.02 | locus YDR297W, strain sur2, hits give low values 1.01 | locus YDR318W, strain mcm21, hits give low values 0.988 | locus YDR334W, strain swr1, hits give low values 1.01 | locus YDR335W, strain msn5, hits give low values 1.01 | locus YDR388W, hits give low values 0.995 | locus YDR392W, strain spt3, hits give low values 0.997 | locus YDR502C, strain sam2, hits give low values 0.987 | locus YEL003W, strain gim4, hits give low values 1.02 | locus YEL037C, strain rad23, hits give low values 1.02 | locus YEL061C, strain CIN8 (second series), hits give low values 1 | locus YEL061C, strain CIN8, hits give low values 0.994 | locus YER015W, strain faa2, hits give low values 1.01 | locus YER016W, strain bim1, hits give low values 1.01 | locus YER110C, hits give low values 0.996 | locus YER111C, strain swi4, hits give low values 1.01 | locus YER155C, strain BEM2 (second series), hits give low values 1.02 | locus YER155C, strain BEM2, hits give low values 0.997 | locus YER167W, strain BCK2, hits give low values 0.971 | locus YFR010W, strain ubp6, hits give low values 1 | locus YGL078C, strain dbp3, hits give low values 0.985 | locus YGL086W, strain mad1, hits give low values 0.988 | locus YGL167C, strain pmr1, hits give low values 1.02 | locus YGL173C, strain kem1, hits give low values 1.02 | locus YGL227W, strain vid30, hits give low values 1 | locus YGL240W, strain doc1, hits give low values 1.03 | locus YGL248W, strain PDE1, hits give low values 0.997 | locus YGL253W, strain hxk2, hits give low values 1 | locus YGR078C, strain PAC10, hits give low values 0.98 | locus YGR135W, strain pre9, hits give low values 0.973 | locus YGR229C, strain SMI1, hits give low values 0.95 | locus YGR252W, strain gcn5, hits give low values 0.922 | locus YHR013C, strain ard1, hits give low values 1 | locus YHR027C, strain rpn1, hits give low values 1.02 | locus YHR030C, strain SLT2, hits give low values 0.994 and 0.969 | locus YHR079C, strain IRE1 (second series), hits give low values 0.985 | locus YHR079C, strain IRE1, hits give low values 0.984 | locus YHR094C, strain hxt1, hits give low values 0.988 | locus YHR129C, strain ARP1, hits give low values 0.99 | locus YHR142W, strain chs7, hits give low values 0.984 | locus YHR200W, strain rpn10, hits give low values 0.996 | locus YIL066C, strain RNR3, hits give low values 0.973 | locus YIL073C, strain SPO22, hits give low values 0.979 | locus YIL125W, strain kgd1, hits give low values 0.995 | locus YIR030C, strain dcg1, hits give low values 0.99 | locus YJL092W, strain hpr5, hits give low values 1.01 | locus YJL095W, strain BCK1 (second series), hits give low values 1 | locus YJL095W, strain BCK1, hits give low values 0.969 and 0.948 | locus YJL115W, strain asf1, hits give low values 1.01 | locus YJL129C, strain trk1, hits give low values 1.02 | locus YJL134W, strain LCB3, hits give low values 0.993 | locus YJL154C, strain vps35, hits give low values 1.01 | locus YJL164C, strain tpk1, hits give low values 0.986 | locus YJL166W, strain qcr8, hits give low values 1.02 | locus YJL168C, strain set2, hits give low values 0.99 | locus YJL187C, strain SWE1 (second series), hits give low values 0.991 | locus YJR043C, strain POL32, hits give low values 0.979
